Source: the supplement of paper PMC11417369
Over roughly 25,000 sequences, “ln(normalized median fluorescence intensity)” has its median near 9.7; the highest 2% begin near 11. The entries come from a sample that favours the highest values as a whole.

Test system: PfAP2-HC AP2 domain (GST-tagged)
Assay: gcPBM binding intensity (ln(normalized median fluorescence intensity)); higher = stronger DNA binding
Summary of the method: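 An Agilent 4 × 180k array carrying primer-extended double-stranded 36-bp intergenic genomic probes and negative controls received GST-tagged P. falciparum DNA-binding domains expressed in E. coli, about 25 μg on average, for 1 h. The binding buffer contained 1× PBS, 1% milk, 0.2 mg/ml BSA, 0.5% salmon testes DNA and 0.03% Triton X-100. Binding intensity is the top Masliner-normalised natural-log median intensity across replicate spots of either probe orientation, read after Alexa488 anti-GST antibody staining and a 488 nm scan.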

“ACGTTAAAAACAAGTTGTACACAATAAATTATTCTT [XGTACX_site6321]” was tested. Which “gcPBM binding intensity (ln)” value did it give?
Its value is 9.75.

Which “gcPBM binding intensity (ln)” value does the source give for “GATACAAAATGGGGAACACACACATATATATATATA [CACACA_site9278]” here?
Its value is 10.8.

How did the “gcPBM binding intensity (ln)” value turn out when “TAACATATTATATATACATGCATACGTGAACTAATC [TGCATGCA_site888]” was run?
Its value is 9.72.

How did the “gcPBM binding intensity (ln)” value turn out when “AAATACCTTATATATACACACTATGTTTTTCTTTTT [CACACA_site4792]” was run?
The value was 9.97.

How did the “gcPBM binding intensity (ln)” value turn out when “AACGTCTTTTTTTTTTTTTTTCTTTTTTTTTTTATT [CACACA_negctrl_site303]” was run?
Its value is 9.86.

“GTATCAAAAGAATACACACACACATACCTATAAATA [CACACA_site7737]” was tested. Which “gcPBM binding intensity (ln)” value did it give?
Its value is 10.8.

TATAAATTAAAATCAGTGCATATTTTGAAAAACCTC was tested. Which “gcPBM binding intensity (ln)” value did it give?
The value was 9.66.

Which “gcPBM binding intensity (ln)” value does the source give for “TAAATACAGACATACACACATACACCCACATATATA [CACACA_site547]” here?
Its value is 10.3.

With “TATATGTTAATTTTTTTTTTTTTTTTTTTTTTTATA [CACACA_negctrl_site62]” as the sequence, how does the “gcPBM binding intensity (ln)” value read?
The value was 9.26.

How did the “gcPBM binding intensity (ln)” value turn out when “TATAAATATACAAACACACATACAAACATATATATA [CACACA_site1120]” was run?
The value was 10.2.

“ATAATATATATTAATACACACACACCGATATATATA [CACACA_site9261]” was tested. Which “gcPBM binding intensity (ln)” value did it give?
The value was 10.4.

How did the “gcPBM binding intensity (ln)” value turn out when “AAAAAAAAAAAAAACACACACACAAAATAAACAAAC [CACACA_site2720]” was run?
The value was 10.8.

How did the “gcPBM binding intensity (ln)” value turn out when “AAAAAAAAAAGACACACACACACACGCATATACATA [CACACA_site7289]” was run?
The value was 10.7.

With “TATATTATCAAAATGGTGCAATAATTTCTATATTAT [GTGCAC_site9772]” as the sequence, how does the “gcPBM binding intensity (ln)” value read?
The value was 9.49.

“TATTAAACTGGACACACACACACACCCATATATAAA [CACACA_site4579]” was tested. Which “gcPBM binding intensity (ln)” value did it give?
Its value is 11.2.

For “GTGTACAGACACAAAATATATACATATATATATATA [CACACA_negctrl_site1796]”, which “gcPBM binding intensity (ln)” value is on record?
Its value is 9.51.

With “TCCTTATTACTTTTTTAAGTCGTAATGAAAGAAAAA [CACACA_negctrl_site1497]” as the sequence, how does the “gcPBM binding intensity (ln)” value read?
Its value is 9.15.

“AAACTTGACGAACACACACACACATATATAAAAAAA [CACACA_site6494]” was tested. Which “gcPBM binding intensity (ln)” value did it give?
Its value is 11.5.

Which “gcPBM binding intensity (ln)” value does the source give for “ATTAAACATACATATACACACACACCCACCCACCCA [CACACA_site8057]” here?
Its value is 11.

“AAGGATATAACATACACACACACACCCATATATATA [CACACA_site4142]” was tested. Which “gcPBM binding intensity (ln)” value did it give?
Its value is 11.1.

With “ATTATTTAAAAAAAATGTACATAATAAATATGAACG [XGTACX_site4010]” as the sequence, how does the “gcPBM binding intensity (ln)” value read?
Its value is 9.58.

For “AAAATTTAAAGCATGACACACAATTATATTATGTGC [CACACA_site3435]”, which “gcPBM binding intensity (ln)” value is on record?
Its value is 9.76.

“CATACATACAAACACACACACATATATATATATATA [CACACA_site43]” was tested. Which “gcPBM binding intensity (ln)” value did it give?
The value was 10.2.

“CATACATACAGACACACACACATATATATATATATA [CACACA_site2920]” was tested. Which “gcPBM binding intensity (ln)” value did it give?
Its value is 10.7.

With “AACTTTATTCCTAATTGTACACATATATATATATAT [XGTACX_site6823]” as the sequence, how does the “gcPBM binding intensity (ln)” value read?
Its value is 10.

How did the “gcPBM binding intensity (ln)” value turn out when “ATATATCCAAATAGATTACATATATATATATAGATA [TGCATGCA_negctrl_site277]” was run?
The value was 9.5.

“AAAAAAACACACACATATATATATATATATATATAT [GTGCAC_negctrl_site498]” was tested. Which “gcPBM binding intensity (ln)” value did it give?
Its value is 10.3.

Which “gcPBM binding intensity (ln)” value does the source give for “TATATAATTATAAGAACACACATATATATATATATA [CACACA_site2472]” here?
The value was 9.49.

With TAATAGAATATGATGGTGCAGCAGTCTTATTTTTCA as the sequence, how does the “gcPBM binding intensity (ln)” value read?
Its value is 9.61.

With “AAAAAAAAAAGACACACACACACACTAATACATACA [CACACA_site6473]” as the sequence, how does the “gcPBM binding intensity (ln)” value read?
The value was 11.4.

With “AATAAAAAAAAAAAAAAAAAAAAAAAGACACTAAAA [CACACA_negctrl_site1075]” as the sequence, how does the “gcPBM binding intensity (ln)” value read?
Its value is 9.53.

“AAAGCACCCATGCACACACACAAAGGAAAAGAAAAA [CACACA_site6249]” was tested. Which “gcPBM binding intensity (ln)” value did it give?
The value was 10.3.

Which “gcPBM binding intensity (ln)” value does the source give for “ATATATATATAATGAAGTACGAAAAAATAAGAAATG [XGTACX_site4001]” here?
Its value is 9.9.

With “TATATAGCTAAAAACACACAAATATGTACACATAAA [CACACA_site7665]” as the sequence, how does the “gcPBM binding intensity (ln)” value read?
Its value is 9.88.

“AAAGAAAAAAAAAACACACACACACGCATTCAATAT [CACACA_site6169]” was tested. Which “gcPBM binding intensity (ln)” value did it give?
The value was 10.7.

For “ATGTTTTATATTTTTTTTTTGTTTGCTTGTTTCCTC [CACACA_negctrl_site870]”, which “gcPBM binding intensity (ln)” value is on record?
Its value is 9.57.

“ATTAAATACATTAACACACACACAAATATGTACATA [CACACA_site7372]” was tested. Which “gcPBM binding intensity (ln)” value did it give?
Its value is 11.

Which “gcPBM binding intensity (ln)” value does the source give for “TCATCCACATATTGTAGTACAAGATAATTGTTTATT [XGTACX_site1634]” here?
Its value is 9.63.

“TATATACACATATATAAACACACAAAAAAAAAAAAA [CACACA_site8626]” was tested. Which “gcPBM binding intensity (ln)” value did it give?
Its value is 9.82.

For “ATATCTAAATATATTACACACAGATATCTTCCTATA [CACACA_site3701]”, which “gcPBM binding intensity (ln)” value is on record?
Its value is 9.87.

How did the “gcPBM binding intensity (ln)” value turn out when “CACGCACGCACATACACACACATACACATATAAATA [CACACA_site6907]” was run?
The value was 10.1.

With “TATATATATATATACACACACACACCCCAAAGCGTA [CACACA_site64]” as the sequence, how does the “gcPBM binding intensity (ln)” value read?
The value was 11.1.

How did the “gcPBM binding intensity (ln)” value turn out when “GAAAGAATAAAATTTACACACATATATAAATACATA [CACACA_site5273]” was run?
Its value is 9.87.

“TAATATATTAATATATGTACATATTTATATATCTAC [XGTACX_site7117]” was tested. Which “gcPBM binding intensity (ln)” value did it give?
The value was 9.81.

How did the “gcPBM binding intensity (ln)” value turn out when “AAATATATTTCACGCACACACACCCCAAATAAATTT [CACACA_site3820]” was run?
Its value is 11.2.

How did the “gcPBM binding intensity (ln)” value turn out when “CATATACTCGGACACACACACACACCGACAAAAAAA [CACACA_site4433]” was run?
The value was 11.1.

“GATGATTATATATATACGCACACTTTTTTTTTTTTT [CACACA_site2652]” was tested. Which “gcPBM binding intensity (ln)” value did it give?
The value was 9.94.

With “AAAAGAGAAATGGGCACACACACACCGATTATATAT [CACACA_site4942]” as the sequence, how does the “gcPBM binding intensity (ln)” value read?
The value was 11.

“AATAAATATATATTCACACACAAACATATATATATA [CACACA_site4023]” was tested. Which “gcPBM binding intensity (ln)” value did it give?
The value was 10.

Which “gcPBM binding intensity (ln)” value does the source give for “ATTATTTAAATTTAACGTACGGAATAAGACATAGAT [XGTACX_site8622]” here?
The value was 9.79.

For “GAAATAGAGAAACACACACACATATATTTATGTATT [CACACA_site3967]”, which “gcPBM binding intensity (ln)” value is on record?
The value was 10.4.

“TAATTATATAAATACACACACATACACCCAAATAAA [CACACA_site5819]” was tested. Which “gcPBM binding intensity (ln)” value did it give?
Its value is 11.1.

“TATTATATTTATTTATGTACACATATACTTAAATAA [XGTACX_site1355]” was tested. Which “gcPBM binding intensity (ln)” value did it give?
The value was 9.69.

With “TACATTCGGAGTAAAAAAAAATTTATACAATTACTT [XGTACX_negctrl_site29]” as the sequence, how does the “gcPBM binding intensity (ln)” value read?
The value was 9.44.

“AACATATACACGAACACACACACATATATATATATA [CACACA_site502]” was tested. Which “gcPBM binding intensity (ln)” value did it give?
The value was 11.6.

How did the “gcPBM binding intensity (ln)” value turn out when “TATAGACAAACACATACATGCATACATACATACATA [TGCATGCA_site273]” was run?
The value was 9.75.

For “GGCAACATTTGAAACACACACACATACAAACAAACA [CACACA_site3307]”, which “gcPBM binding intensity (ln)” value is on record?
Its value is 10.3.
